From PubChem BioAssay come the findings set out here.

The test system of this test is Inhibin beta A chain (activin A). The experiment in a line: small molecules binding activin A – biochemical, small-molecule microarray, 635 nm fluorescence scan, primary screen (AID 1107).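 Note: mouse activin A protein probed at 4.33 µg/mL on printed slides; score merges bound-protein fluorescence near 667 nm with spot signal-to-noise.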 The following applies: INHBA, higher = more signal.
Take `COCCOC(=O)N1C(=O)[C@@]2(c3cc(C#CC4=CCCCC4)ccc31)[C@H](C(N)=O)[C@H]1C(=O)O[C@H](c3ccccc3)[C@H](c3ccccc3)N1[C@@H]2c1ccccc1OCCO`: the composite z-score was determined as 0.455.
The compound `O=C1NC(=O)C2C1C=CC(C(O)c1ccco1)N2Nc1ccccn1` (stereo unspecified) gave a composite z-score of 1.01.
Compound `CCCCN1CC=CC23O[C@@H]4/C=C\CCC(C)OC(=O)C4[C@H]2C(=O)N(C(CO)C(C)C)[C@@H]3C1=O` (stereo partly specified) registered a composite z-score of 1.14.
The compound `CC=CC(O)C1C=CC2C(=O)N(c3ccccc3)C(=O)C2N1Nc1ccccc1F` (stereo unspecified) gave a composite z-score of 1.21.
For `COc1ccccc1CN1C(=O)c2ccccc2[C@](Cc2ccccc2I)(C(=O)NCC(F)(F)F)[C@@H]1c1ccc(CO)cc1`, the composite z-score amounted to 0.513.
Compound `O=C1NC(=O)C2C1C=CC(C(O)c1c(F)cccc1Cl)N2Nc1ccc(Cl)cc1Cl` (stereo unspecified) displayed a composite z-score of 1.29.
`COC(=O)[C@@]1(Cc2ccccc2)[C@H]2c3cc(C(=O)N(C)C)n(CCc4ccc(O)c(OC)c4)c3C[C@H]2CN1C(=O)c1ccccc1` returned a composite z-score of -0.0861.
Take `CCCNC(=O)[C@@H]1c2ccccc2C(=O)N(C(C)C)[C@H]1c1ccc(CO)cc1`: the composite z-score amounted to 0.534.
The same measure for `[N-]=[N+]=Nc1ccccc1[C@H]1OC(c2ccc(OCCCO)cc2)=N[C@@]1(Cc1ccccc1)C(=O)N1CCCCC1`: 1.03; for `C=CCC(OC(C)=O)[C@@H]1[C@@H](N(Cc2cccc3ccccc23)C(=O)Cc2ccc(F)cc2)c2cc(OCCCO)ccc2N1C(=O)c1ccc2ccccc2n1` (stereo partly specified): 1.36.
Compound `C[N+](C)(C)CCCC[C@@H]1NC(=O)[C@H]2C[C@@H](C(=O)NCCCCCCN)[C@@H](c3ccc(O)cc3)N2C1=O` had a composite z-score of -0.695.
Compound `C=C(CCCC)/C(=C/C[C@@H](OC(=O)c1ccncc1)c1ccccc1OCCO)c1cnc2ccccc2c1` returned a composite z-score of 1.69.
With `O=C1c2ccccc2[C@](Cc2ccccc2I)(C(=O)NCC(F)(F)F)[C@H](c2ccc(CO)cc2)N1C1CCCCC1`, the composite z-score was 0.82.
With `CC(C)N1C(=O)C[C@@](C(=O)NCCCN(C)C)(c2ccc([N+](=O)[O-])cc2)[C@H]1c1ccc(CO)cc1`, the composite z-score came out at 0.698.
In turn, `C=C[C@@H](COC(C)=O)N(C(=O)OC(C)(C)C)S(=O)(=O)c1ccc(Br)cc1` came in with a composite z-score of 0.824.
In the case of `CC1CC/C=C\[C@H]2OC34C=CCN(c5ccc(Cl)cc5)C(=O)[C@H]3N(CCCCCO)C(=O)[C@]4(C)C2C(=O)O1` (stereo partly specified), the composite z-score is -0.497.
Compound `O=C1O[C@H](c2ccccc2)[C@H](c2ccccc2)N2[C@H]1[C@@H](C(=O)Nc1nc3ccccc3s1)[C@]1(C(=O)Nc3ccc(C#CCCO)cc31)[C@H]2c1ccc(O)cc1` yielded a composite z-score of 0.635.
Consider `COCCOC(=O)N1C(=O)[C@@]2(c3cc(C#CC4(O)CCCCCC4)ccc31)[C@H](c1ccc(O)cc1)N1[C@H](c3ccccc3)[C@H](c3ccccc3)OC(=O)[C@H]1[C@@H]2C(=O)NC[C@H](O)c1ccccc1`, for which the composite z-score is -0.237.
Regarding `O=C1O[C@@H](c2ccccc2)[C@@H](c2ccccc2)N2[C@@H](c3ccccc3OCCO)[C@]3(C(=O)Nc4ccc(C#CCCO)cc43)[C@@H](C(=O)N3CCCCCCC3)[C@H]12`, the composite z-score was 2.05.
The compound `COc1ccc([Si](C)(C)[C@@H]2[C@@H](CCO)O[C@]3(C(=O)N(Cc4ccc(N5CCCCC5=O)cc4)c4ccccc43)[C@H]2C)cc1` came in with a composite z-score of 0.669.
With `O=C(NCC(F)(F)F)[C@@H]1c2ccccc2C(=O)N(Cc2cc(F)cc(C(F)(F)F)c2)[C@H]1c1ccc(CO)cc1` the figure was -0.53; with `Cc1ccccc1C(O)C1C=CC2C(=O)N(C)C(=O)C2N1N(c1ccccc1)c1ccccc1` (stereo unspecified), 1.33; with `O=C(CS)NCCCCCCNC(=O)[C@H]1C[C@H]2C(=O)N[C@@H](Cc3ccccc3)C(=O)N2[C@H]1c1ccc(O)cc1`, -0.95.
The same measure for `C=CCN1Cc2ccccc2[C@H]2OC(c3ccc(OCCCO)cc3)=N[C@@]2(CC=C)C1=O`: 1.39; for `CO[C@]12C=C(Br)[C@@H](C[C@@H]1c1cccc(C)c1)[C@@]1(CO1)C2=O`: 0.521.
With `C=CC[C@]1(C(=O)O)COC(c2ccc(OCCCO)cc2)=N1`, the composite z-score amounted to 0.888.
`CCOC(=O)[C@H]1[C@@H]2C(=O)N3CCC[C@H]3[C@H](O[Si](C(C)C)(C(C)C)C(C)C)[C@H]2C=C2CCN(S(=O)(=O)c3ccc(C)cc3)C[C@H]21`: the composite z-score was 0.141.
Regarding `CN(C)CCCCNC(=O)[C@@H]1C[C@@H]2C(=O)N[C@@H](Cc3ccccc3)C(=O)N2[C@@H]1c1cccc(OCCO)c1`, the composite z-score came out at 0.0765.
With `C=C(C)C1CCC(C(O)C2C=CC3C(=O)N(C)C(=O)C3N2N2CCCCC2)CC1` (stereo unspecified) the figure was 1.42; with `CN1C(=O)C2C=CC(C(O)c3ccccn3)N(N(c3ccccc3)c3ccccc3)C2C1=O` (stereo unspecified), 0.79; with `CN(C)CCCNC(=O)[C@@]1(C)c2ccccc2C(=O)N(Cc2ccccc2)[C@H]1c1ccc(CO)cc1`, 1.
As to `C=CCNC(=O)[C@@H]1[C@H]2C(=O)O[C@H](c3ccccc3)[C@H](c3ccccc3)N2[C@H](c2ccc(O)cc2)[C@@]12C(=O)N(C(=O)OCCOC)c1ccc(C#CC3(O)CCCCCC3)cc12`, the composite z-score is -1.46.
In turn, `CN(C)C(=O)[C@@]1(Cc2ccccc2CN=[N+]=[N-])N=C(c2ccc(OCCCO)cc2)O[C@H]1c1ccccc1CN=[N+]=[N-]` gave a composite z-score of 0.846.
In the case of `O=C1O[C@@H](c2ccccc2)[C@@H](c2ccccc2)N2[C@@H](c3ccc(O)cc3)[C@]3(C(=O)Nc4ccc(C#CC5=CCCCC5)cc43)[C@@H](C(=O)NC[C@H](O)c3ccccc3)[C@H]12`, the composite z-score came out at 1.02.
Take `CC(C)(C)OC(=O)CC[C@]1(C(=O)NCc2ccccc2)N=C(c2ccc(OCCCO)cc2)O[C@H]1c1ccccc1CN=[N+]=[N-]`: the composite z-score worked out at 0.554.
In turn, `CC(C)C[C@@H]1NC(=O)[C@@H]2C[C@H](C(=O)NCCCCN(C)C)[C@H](c3cccc(OCCO)c3)N2C1=O` showed a composite z-score of 0.266.
